Records with an inconclusive call do not appear. Entries that show only a call come without a potency. Activity calls are given as the source filed them. Calls follow the shape of the dose curve; as a rule, active = well fitted cell-killing curve with a large enough effect; inconclusive = small, poorly fitted or top-dose-only effect; inactive = flat fitted curve, though single readings scatter.
Potency is read from the fitted curve at half-maximal effect.

The assay can be described thus: NCATS anti-infectives library activity on HEK293 viability as a counter-qHTS vs the C. elegans viability qHTS (AID 1745854). To be noted: HEK293 viability counter-screen; series mostly up to 41.8 µM. In a few lines: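 CellTiter-Glo luminescence, read on a CCD imager, scored viability of HEK293 cells after 24 hr compound exposure at 37C. Library tested in several concentrations, 1:5 steps, up to 41.7 uM; digitonin served as control.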
In general terms: qHTS replaces the single test concentration by a dilution series.
For the compound `Cc1cccc(C)c1N(CC(=O)Nc1ccc(-c2ncon2)cc1)C(=O)C1CCS(=O)(=O)CC1`, the Potency entry is “inactive”.

Take `Cn1c(Cn2ccc(C(F)(F)F)c(Oc3cc(Cl)cc(C#N)c3)c2=O)n[nH]c1=O`: the Potency entry is “inactive”.

Regarding `O=C(O)[C@H]1C2CCC(CC2)[C@@H]1Nc1nc(-c2c[nH]c3ncc(F)cc23)ncc1F`, the Potency entry is “inactive”.

Turning to `O=C(/C=C/c1ccc(O)c2c1[C@H](C(=O)O)[C@@H](c1ccc(O)c(O)c1)O2)O[C@H](Cc1ccc(O)c(O)c1)C(=O)O`, the Potency result was “inactive”.

With `CC(C)(C)OC(=O)N[C@H]1CCCCC/C=C\[C@@H]2C[C@@]2(C(=O)NS(=O)(=O)C2CC2)NC(=O)[C@@H]2C[C@@H](OC(=O)N3Cc4cccc(F)c4C3)CN2C1=O`, the Potency entry is “inactive”.

`O=C(/C=C/c1ccc(O)c(O)c1)O[C@@H]1CC(O)(C(=O)O)C[C@@H](OC(=O)/C=C/c2ccc(O)c(O)c2)C1O` (stereo not given in full): the Potency entry is “inactive”.

Turning to `C[C@@]1(F)[C@H](O)[C@@H](CO)O[C@H]1n1ccc(=O)[nH]c1=O`, the Potency entry was “inactive”.

On to `CCCCc1ccc(O)cc1O`, for which the Potency result was “inactive”.

Turning to `O=C(O[C@@H]1Cc2c(O)cc(O)cc2O[C@@H]1c1cc(O)c(O)c(O)c1)c1cc(O)c(O)c(O)c1`, the Potency entry is “inactive”.

`COc1cc(-c2oc3cc(O)cc(O)c3c(=O)c2O)ccc1O`: the Potency result was “inactive”.

Turning to `COc1ccc(/C=C/C(=O)O)cc1O`, the Potency entry is “inactive”.

With `[N-]=[N+]=NCc1cccc(/C(O)=C\C(=O)C(=O)O)c1`, the Potency entry was “inactive”.

Consider `CC(C)(C)c1cc(C(=O)/C(C#N)=N/Nc2cccc(Cl)c2)no1`, for which the Potency result is “inactive”.

Consider `CCCCCCCCCCCCCCCc1cccc(O)c1C(=O)O`, for which the Potency result was “inactive”.

For `O=C(/C=C/c1ccc(O)c(O)c1)O[C@H]1[C@H](O)C[C@](O)(C(=O)O)C[C@H]1OC(=O)/C=C/c1ccc(O)c(O)c1`, the Potency entry was “inactive”.

Consider `Cc1cnc(C(=O)N[C@H]2CCCCC/C=C\[C@@H]3C[C@@]3(C(=O)NS(=O)(=O)C3CC3)NC(=O)[C@@H]3C[C@@H](Oc4nc5ccccc5c5ccccc45)CN3C2=O)cn1`, for which the Potency entry was “inactive”.

Regarding `CC(=O)OC(C)(C)CCC(=O)[C@](C)(O)C1[C@H](O)C[C@@]2(C)C3CC=C4C(C[C@H](O)[C@@H](O)C4(C)C)[C@]3(C)C(=O)C[C@]12C` (stereo not given in full), the Potency entry was “inactive”.

Turning to `CC(=O)Nc1ccc(C)c(C(=O)N[C@H](C)c2cccc3ccccc23)c1`, the Potency result is “inactive”.

Consider `O=C(O)[C@H]1O[C@@H](Oc2cc3oc(-c4ccc(O)cc4)cc(=O)c3c(O)c2O)[C@H](O)[C@@H](O)[C@@H]1O`, for which the Potency entry is “inactive”.

In the case of `COc1cnc(-n2cnc(C)n2)c2c1c(C(=O)C(=O)N1CCN(C(=O)c3ccccc3)CC1)cn2COP(=O)(O)O`, the Potency result was “inactive”.

`Oc1ccc(OC2CCCCO2)cc1` (stereo not given): the Potency is 14.1 µM (active).

Take `O=C(O)[C@H]1O[C@@H](Oc2cc3oc(-c4ccccc4)cc(=O)c3c(O)c2O)[C@H](O)[C@@H](O)[C@@H]1O`: the Potency result is “inactive”.

With `O=C(O)c1cc(-c2ccc(/C=C3\SC(=S)N(Cc4ccccc4)C3=O)o2)ccc1Cl`, the Potency result was “inactive”.

For `C=C[C@@H]1C[C@]1(NC(=O)[C@@H]1C[C@@H](Oc2ncc(OC)c3ccc(Cl)cc23)CN1C(=O)[C@@H](NC(=O)OC(C)(C)C)C(C)(C)C)C(=O)NS(=O)(=O)C1CC1`, the Potency entry was “inactive”.

Consider `CCCC[C@H](NC(=O)[C@@H]1[C@@H]2[C@H](CN1C(=O)[C@@H](NC(=O)NC1(CS(=O)(=O)C(C)(C)C)CCCCC1)C(C)(C)C)C2(C)C)C(=O)C(=O)NC1CC1`, for which the Potency result was “inactive”.

Take `O=C(O)CCc1ccc(O)cc1`: the Potency result was “inactive”.

As to `O=c1ccn2c(n1)O[C@H]1[C@H](O)[C@@H](CO)O[C@H]12`, the Potency entry is “inactive”.

On to `CN(C)c1nc2c(Br)c(Br)c(Br)c(Br)c2n1CC(=O)O`, for which the Potency result was “inactive”.

For `O=C(NO)c1cccc(C(=O)NCCc2ccccc2)c1`, the Potency entry was “inactive”.

`CC(C)CN(C[C@@H](O)[C@H](Cc1ccccc1)NC(=O)[C@@H](NC(=O)CNCc1cccc(F)c1)C(C)(C)C)S(=O)(=O)c1cccc(N)c1`: the Potency entry was “inactive”.

On to `CC(C)c1nc(CN(C)C(=O)N[C@@H](CCN2CCOCC2)C(=O)N[C@H](CC[C@H](Cc2ccccc2)NC(=O)OCc2cncs2)Cc2ccccc2)cs1`, for which the Potency entry was “inactive”.

For `O=c1c(O[C@@H]2O[C@H](CO)[C@H](O)[C@H](O)[C@H]2O)c(-c2ccc(O)c(O)c2)oc2cc(O)cc(O)c12`, the Potency entry is “inactive”.

`Cc1cn2nc([C@@H]3CCCCN3C(=O)c3cc(Cl)ccc3NS(C)(=O)=O)cc2nc1N1CC[C@H](N)C1`: the Potency result was “inactive”.

With `Cn1c(=O)cc(N2CCC[C@@H](N)C2)n(Cc2ccccc2C#N)c1=O`, the Potency result was “inactive”.

Consider `CCOC(=O)NCCCC(=O)NCCc1ccccc1`, for which the Potency entry is “inactive”.

Take `O=c1cc(-c2ccc(O)c(-c3c(O)cc(O)c4c(=O)cc(-c5ccc(O)cc5)oc34)c2)oc2cc(O)cc(O)c12`: the Potency result was “inactive”.

Regarding `CC(=O)N[C@@H](CC(C)C)C(=O)N[C@@H](CC(C)C)C(=O)N[C@H](C=O)CCCN=C(N)N`, the Potency result was “inactive”.

With `CC(C)[C@H](NC(=O)OCc1ccccc1)C(=O)N[C@@H](C)C(=O)N[C@@H](CC(=O)O)C(=O)CF`, the Potency result was “inactive”.

In the case of `CC1(C)CC[C@]2(C(=O)O)CC[C@]3(C)C(=CC[C@@H]4[C@@]5(C)CC[C@H](O)C(C)(C)[C@@H]5CC[C@]43C)[C@@H]2C1`, the Potency entry was “inactive”.

In the case of `C[C@H]1O[C@@H](O[C@H]2CC[C@@]3(C)C(CC[C@]4(C)[C@@H]3C=CC3=C5CC(C)(C)CC[C@]5(CO)[C@H](O)C[C@@]34C)[C@]2(C)CO)[C@H](O)[C@@H](O[C@@H]2O[C@H](CO)[C@@H](O)[C@H](O)[C@@H]2O)[C@H]1O` (stereo not given in full), the Potency result is “inactive”.

(Values after PubChem BioAssay (NCATS).)
